Compound activity deposited in PubChem BioAssay by several laboratories.
CYP2C9 inh = blocks human cytochrome P450 2C9; P11712; CYP2C9 Supersomes, luciferin-H conversion, luminescence; inhibition, % at 5 µM; 96,000 tested, 20% active; AID 777;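 active = blocking of liver enzyme CYP2C9 beyond about 50% at 5 µM, limit read from the data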
Measles CPE = protection of cells from measles virus; Measles virus-infected cells, CPE protection, absorbance; 140,000 tested, 1.5% active; protection (pct of control), % at 4 µM; AID 841; in the data active = protection mostly above about 24%, no sharp cut-off; inactive = mostly below about 26%
CYP2C19 activ = activators of human cytochrome P450 2C19. P33261. recombinant CYP2C19, luciferin-H EGE luminescence; stronger effect = higher value; 0 = fully inhibited enzyme, 1 = untreated enzyme. activation factor at 5 µM. 96,000 tested, under 10 active. AID 1025;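 active = activation factor of at least 2 at 5 µM in the primary screen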;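 also: 0 = wells with 2.5 mM tranylcypromine and 1 = vehicle-only wells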
Target sequence (P33261 whole entry, looked up): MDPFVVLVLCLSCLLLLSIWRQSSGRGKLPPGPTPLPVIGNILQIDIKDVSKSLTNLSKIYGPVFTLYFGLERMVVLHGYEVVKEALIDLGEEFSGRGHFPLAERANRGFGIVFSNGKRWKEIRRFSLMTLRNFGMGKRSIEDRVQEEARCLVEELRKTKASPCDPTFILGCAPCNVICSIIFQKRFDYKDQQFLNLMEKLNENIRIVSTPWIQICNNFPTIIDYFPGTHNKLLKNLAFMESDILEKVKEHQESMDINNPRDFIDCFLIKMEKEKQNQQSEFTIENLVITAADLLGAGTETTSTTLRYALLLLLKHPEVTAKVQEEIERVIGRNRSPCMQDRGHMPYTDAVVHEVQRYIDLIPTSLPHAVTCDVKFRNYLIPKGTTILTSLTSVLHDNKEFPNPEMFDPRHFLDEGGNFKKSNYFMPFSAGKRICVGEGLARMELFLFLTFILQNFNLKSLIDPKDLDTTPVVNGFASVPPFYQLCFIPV
CYP2C19 inhib = inhibitors of human CYP2C19 | AID 778 | 96,000 tested, 21% active | P33261 | CYP2C19 Supersomes, luciferin-H EGE luminescence, 30 min | inhibition, % at 5 µM;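 active = CYP2C19 inhibition above a set limit at 5 µM in the primary screen, cut at about 50% in these data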;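 also: plate controls were negative control wells for no effect and 2.5 mM tranylcypromine positive control for full effect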
CYP2C9 activ = CYP2C9 (human) activation; P11712; 96,000 tested, 1.4% active; recombinant CYP2C9, luciferin-H conversion, luminescence; stronger effect = higher value; factor 1 = untreated enzyme, 0 = blocked; activation factor at 5 µM;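 active = activation factor of 2 or more for CYP2C9 at a 5 µM dose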;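 also: 0 = sulfaphenazole-blocked wells and 1 = vehicle-only wells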
Active calls of the source: *. Compounds with a hit are over-represented: about 22% of the library has one in this group of screens.

`COc1ccccc1-n1c(CNC(=O)c2ccco2)nnc1SCC(=O)Nc1nccs1` gave CYP2C9 inh 42, Measles CPE 44, CYP2C19 activ 0.8, CYP2C19 inhib 17 and CYP2C9 activ 0.6.
Cc1ccccc1C(O)c1cccnc1 (stereo not drawn) was read as Measles CPE 20.
For COc1ccc2cc(CN(CCCN3CCOCC3)Cc3nnnn3C3CCCCC3)c(=O)[nH]c2c1 the results were CYP2C9 inh 7, Measles CPE 3, CYP2C19 activ 0.6, CYP2C19 inhib 39 and CYP2C9 activ 0.9.
COc1cccc(CNC(=O)Cc2ccc(Br)cc2)c1 was read as Measles CPE 4.
For COc1cccc(C(=O)N(CN2CCCC2=O)c2cccc(Cl)c2)c1 the results were CYP2C9 inh 0, Measles CPE 8, CYP2C19 activ 0.9, CYP2C19 inhib 5 and CYP2C9 activ 1.
`COc1ccc(-c2cc(N)n(S(=O)(=O)c3c(F)c(F)c(F)c(F)c3F)n2)cc1OC` gave CYP2C9 inh 83*, Measles CPE 2, CYP2C19 activ 0.4, CYP2C19 inhib 59* and CYP2C9 activ 0.2.
`O=C1NC(Cc2c[nH]c3ccccc23)C(=O)N1CCOc1ccc(F)cc1` (stereo not drawn) gave CYP2C9 inh 71*, Measles CPE 19, CYP2C19 activ 0.3, CYP2C19 inhib 74* and CYP2C9 activ 0.3.
For O=C(O)CCCNc1cc(N2CCC3(CC2)OCCO3)c2noc3c2c1C(=O)c1ccccc1-3 the results were CYP2C9 inh 61*, Measles CPE 12, CYP2C19 activ 0.7, CYP2C19 inhib 26 and CYP2C9 activ 0.4.
For CC(=O)Nc1ccc(OC(=O)c2cccs2)cc1 the results were CYP2C9 inh 15, Measles CPE 3, CYP2C19 activ 0.9, CYP2C19 inhib 14 and CYP2C9 activ 0.8.
`Cc1cccc(NC(=S)NCCc2c[nH]c3ccccc23)c1` gave Measles CPE 3.
`CCOc1ccc(-c2nn(-c3ccccc3)cc2/C=C(\C#N)S(=O)(=O)c2ccccc2)cc1C` gave CYP2C9 inh 29, Measles CPE 29, CYP2C19 activ 1, CYP2C19 inhib -2 and CYP2C9 activ 0.7.
For CCCc1cc2c(cc1NC(=O)c1ccc(Br)cc1)OCO2 the results were CYP2C9 inh 11, Measles CPE 7, CYP2C19 activ 0.1, CYP2C19 inhib 87* and CYP2C9 activ 0.9.
COc1ccc(/C=N/NC(=O)c2cc(Br)ccc2O)cc1Cn1cc(Cl)cn1 was read as Measles CPE 5.
Screening CN(C)S(=O)(=O)c1cccc(-c2nn(-c3ccccc3)cc2/C=C(/C#N)C(=O)NCc2ccco2)c1 returned Measles CPE 2.
`CN(C)C(/C=C/Nc1ccccc1F)=C(C#N)C#N` gave CYP2C9 inh 50, Measles CPE 4, CYP2C19 activ 0.8, CYP2C19 inhib 19 and CYP2C9 activ 0.5.
O=C(C1CCCN(S(=O)(=O)c2cnc[nH]2)C1)N1CCN(c2ccc(Cl)cc2)CC1 (stereo not drawn) was read as CYP2C9 inh 65*, Measles CPE 16, CYP2C19 activ 0.6, CYP2C19 inhib 38 and CYP2C9 activ 0.3.
Screening CCN(Cc1ccccc1)C(c1cccc(C#N)c1)c1nnnn1C(C)(C)C (stereo not drawn) returned CYP2C9 inh 91*, Measles CPE 7, CYP2C19 activ 0.3, CYP2C19 inhib 72* and CYP2C9 activ 0.1.
`COc1ccc(N(C)S(=O)(=O)c2cccc(C(=O)NCC3CCCO3)c2)cc1` (stereo not drawn) gave CYP2C9 inh 63*, Measles CPE 6, CYP2C19 activ 0.6, CYP2C19 inhib 41 and CYP2C9 activ 0.4.
O=C(c1ccco1)N1CCN(C(c2cccs2)c2nnnn2C2CCCCC2)CC1 (stereo not drawn) was read as CYP2C9 inh 68*, Measles CPE 19, CYP2C19 activ 0.5, CYP2C19 inhib 45 and CYP2C9 activ 0.3.
O=C(O)CSc1nc2ccccc2c(=O)[nH]1 was read as CYP2C9 inh -9, Measles CPE 3, CYP2C19 activ 1.1, CYP2C19 inhib -7 and CYP2C9 activ 1.1.
Screening COc1ccc(C)cc1NC(=O)CN1CCN(S(=O)(=O)c2ccc(C(C)C)cc2)CC1 returned CYP2C9 inh 88*, Measles CPE 4, CYP2C19 activ 0.1, CYP2C19 inhib 86* and CYP2C9 activ 0.1.
COc1ccc(NC(=S)NNC(=O)C(C)n2nc(C)c([N+](=O)[O-])c2C)cc1 (stereo not drawn) was read as CYP2C9 inh -2, Measles CPE 4, CYP2C19 activ 1.1, CYP2C19 inhib -7 and CYP2C9 activ 1.
Screening COC(=O)CCn1nnc(-c2ccc(C)cc2)n1 returned CYP2C9 inh 2, Measles CPE 5, CYP2C19 activ 0.5, CYP2C19 inhib 46 and CYP2C9 activ 1.
